Assay results: PubChem BioAssay AID651823 (Broad Institute, 2012)
The other results are listed elsewhere or left out. Cut-off read from the data, not from the text of the source: active = max delta Tm above about 0.48 degrees C; inactive = the rest.

target: Kelch-like ECH-associated protein 1 (Homo sapiens) (UniProt Q14145); assay: Tm shift of Keap1 Kelch upon compound binding – biophysical, thermal shift, RT-PCR instrument, cherry-pick, dose response (AID 651823); conditions: stronger effect = higher value; at 50 µM unless noted
Sequence (Q14145 whole entry, looked up): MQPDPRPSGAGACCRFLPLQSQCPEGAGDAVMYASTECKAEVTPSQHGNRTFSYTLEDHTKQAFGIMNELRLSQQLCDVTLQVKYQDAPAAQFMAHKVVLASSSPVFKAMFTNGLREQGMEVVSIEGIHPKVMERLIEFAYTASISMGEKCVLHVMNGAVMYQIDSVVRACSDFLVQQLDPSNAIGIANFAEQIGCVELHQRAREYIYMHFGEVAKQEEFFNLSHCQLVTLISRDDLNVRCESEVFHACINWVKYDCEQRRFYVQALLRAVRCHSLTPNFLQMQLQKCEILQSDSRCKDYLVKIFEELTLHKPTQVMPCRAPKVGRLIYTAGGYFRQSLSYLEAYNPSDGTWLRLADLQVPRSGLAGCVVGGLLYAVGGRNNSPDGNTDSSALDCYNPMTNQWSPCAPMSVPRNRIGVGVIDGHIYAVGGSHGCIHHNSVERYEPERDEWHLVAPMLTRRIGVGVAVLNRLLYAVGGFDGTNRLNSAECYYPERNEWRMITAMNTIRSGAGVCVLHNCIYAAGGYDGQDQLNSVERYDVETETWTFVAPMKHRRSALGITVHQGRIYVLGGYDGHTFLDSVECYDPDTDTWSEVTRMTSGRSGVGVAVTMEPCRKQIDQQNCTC

Max delta Tm, inactive:
O=C(CCc1ccccc1)NNc1ccc(F)cc1 -0.17 °C [at 0.8 µM]
CCCN(CCC)C(=O)C1c2ccccc2Oc2ccccc21 -0.08 °C [at 0.38 µM]
CN(CCOc1ccc(CC2SC(=O)NC2=O)cc1)c1ccccn1 (centres undefined) -0.09 °C [at 0.8 µM]
CCN1/C(=C\c2ccc3ccccc3[n+]2CC)Sc2cc(C)ccc21 -0.01 °C [at 26 µM]
